High-throughput results as filed in PubChem BioAssay.
An excerpt weighted towards active compounds, which were near 15% of everything screened.
VP16 counter – VP16 counterscreen qHTS for inhibitors of ROR gamma transcriptional activity. Drosophila S2 Gal4-VP16 UAS-luciferase, luminescence, 20 h. hit rate 3.5% among 310,000. Potency, µM (doses to about 53.6 µM), for the others: at the top dose activity, negative = inhibition, usual class: inhibitors;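 also: Gal4-VP16 expression switched on by copper sulfate through the metallothionein promoter; nearly all actives have a fitted effect of over 50% in size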
DT40 TDP1 CPT – qHTS for Inhibitors of human tyrosyl-DNA phosphodiesterase 1 (TDP1): qHTS in cells in presence of CPT. chicken DT40 Tdp1-/-;hTDP1 cells + 20 nM CPT, ATP luminescence, 48 h. Potency, µM (series often up to 46.2 µM), inactives show at the top dose activity change, negative = growth inhibition, most hits filed as inhibitors. hit rate 12% among 420,000. AID 686979, 2013; also: nearly all actives have a fitted effect of over 55% in size
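Chicken DT40 Tdp1-/- cells complemented with human TDP1, 400 cells/well, exposed to compounds plus 20 nM camptothecin for at least 48 h at 37 C; viability read as ATP content by CellTiter-Glo luminescence.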
RORg inh – qHTS for inhibitors of ROR gamma transcriptional activity; Nuclear receptor ROR-gamma (Mus musculus), P51450; hit rate 5.4% among 310,000; Drosophila S2 Gal4-RORgamma UAS-luciferase reporter, 20 h; Potency, µM (series often up to 53.6 µM), inactives show at the top dose activity change, negative = inhibition, most hits filed as inhibitors; also: nearly all actives have a fitted effect of over 60% in size
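Schneider cells (Drosophila), stable Gal4 DBD–ROR gamma + UAS-luc; 1 hr cmpd preincubation; Cu2+ induction 700 uM final; 20 hr ambient; luminescence.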
ELG1 repair inh – qHTS screen for small molecules that inhibit ELG1-dependent DNA repair in human embryonic kidney (HEK293T) cells expressing luciferase-tagged ELG1; HEK293T ELG1-luciferase reporter, luminescence, 16 h; DNA damage induced by 5-fluorouridine; Potency, µM (highest dose often 46.1 µM), inactives show at the highest dose activity change, negative = inhibition, most hits filed as inhibitors; hit rate 2.3% among 330,000; also: nearly all actives have a fitted effect of over 55% in size
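In this reporter screen, reduction of luminescence relative to DMSO vehicle indicated activity. Compounds and 5-fluorouridine were added together to 2,000 cells per well, incubated for 16 hr at 37 °C, then developed with ONE-Glo.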
ALOX12 inh – Primary qHTS assay for inhibitors of human arachidonate 12S-lipoxygenase (ALOX12): Round 2; Polyunsaturated fatty acid lipoxygenase ALOX12 (Homo sapiens), P18054; purified 12hLO, xylenol orange hydroperoxide absorbance; Potency, µM (highest dose often 108 µM), for inactives: at the highest dose activity change, negative = inhibition, actives largely listed as inhibitors; hit rate 1.1% among 580,000
Target sequence (P18054 whole entry, looked up): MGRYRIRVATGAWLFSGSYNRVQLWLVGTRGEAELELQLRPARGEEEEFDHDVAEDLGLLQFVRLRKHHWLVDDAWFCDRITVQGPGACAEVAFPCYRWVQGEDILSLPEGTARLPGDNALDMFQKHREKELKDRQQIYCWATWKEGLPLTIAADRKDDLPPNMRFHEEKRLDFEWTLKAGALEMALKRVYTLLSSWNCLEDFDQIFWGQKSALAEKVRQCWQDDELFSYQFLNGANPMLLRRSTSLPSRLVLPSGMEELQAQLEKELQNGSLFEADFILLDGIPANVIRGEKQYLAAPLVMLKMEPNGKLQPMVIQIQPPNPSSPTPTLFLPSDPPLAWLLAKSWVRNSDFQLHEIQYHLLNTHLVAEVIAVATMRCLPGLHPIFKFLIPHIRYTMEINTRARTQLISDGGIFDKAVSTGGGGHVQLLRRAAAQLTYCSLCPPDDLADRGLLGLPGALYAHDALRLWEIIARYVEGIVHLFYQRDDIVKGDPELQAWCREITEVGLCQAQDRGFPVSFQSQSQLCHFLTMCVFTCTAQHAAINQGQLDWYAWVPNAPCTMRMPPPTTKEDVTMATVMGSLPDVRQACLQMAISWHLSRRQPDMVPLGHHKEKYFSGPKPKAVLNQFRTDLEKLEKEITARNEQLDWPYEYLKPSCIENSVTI
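Purified human 12hLO (150 nM final) in 25 mM Hepes, 0.01% Triton X-100, pH 7.0 was preincubated 15 min at room temperature with compound. Then 40 uM arachidonic acid was added, 30 min. Hydroperoxide was read by Fe-XO absorbance ratio 573/405 nm.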
DT40 TDP1 no CPT – qHTS for Inhibitors of human tyrosyl-DNA phosphodiesterase 1 (TDP1): qHTS in cells in absence of CPT. DT40 Tdp1-/- hTDP1 cells, no CPT, ATP luminescence, 48 h. Potency, µM (series often up to 46.2 µM), inactives show top-dose activity change, negative = growth inhibition, hits mostly inhibitors. hit rate 15% among 420,000. AID 686978, 2013; also: nearly all actives have a fitted effect of over 55% in size
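Growth kinetics read by CellTiter-Glo luminescence after ≥48 hr at 37 °C. Cells: DT40 Tdp1-/- stably carrying human TDP1, 400 per well, compound exposure in the absence of CPT (DMSO vehicle).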
* hit, by the source's call; ? = inconclusive; / = no result given; [ ] = dose if it differs, or a comment. Calls follow the shape of the dose curve; as a rule, active = well fitted curve in the direction sought with a large enough effect; inconclusive = small, poorly fitted or top-dose-only effect, or another doubt; inactive = no such curve, though single readings can be large; an effect the other way counts as inactive or inconclusive. % is scaled to controls: 0 for no effect and ±100 for the full control effect; potency is read from the fitted curve at half-maximal effect.

SMILES	VP16 counter	DT40 TDP1 CPT	RORg inh	ELG1 repair inh	ALOX12 inh	DT40 TDP1 no CPT
C[C@@H](CN(C)C)CN1c2ccccc2Sc2ccccc21	-3%[17 µM]	?	3%[2.98 µM]	/	-25%[22.9 µM]	?
O=C(Nc1ccccc1N1CCOCC1)c1cccc2ccccc12	/	?	/	/	-3%	-18%
O=[N+]([O-])c1ccccc1S(=O)(=O)Oc1ccccc1/C=N/n1cnnc1	1%	?	-26%	-8%	-1%	16µM*
N#C/C(=C/c1cn(-c2ccccc2)nc1-c1cccc(OCc2ccccc2)c1)C(=O)NCCCn1ccnc1	?	?	?	13µM*	1%	?
COc1ccc(C(=O)N2CCCC3(CCC(=O)N(Cc4ccncc4)C3)C2)o1 (centres undefined)	/	/	/	/	1%	/
Cc1ccc2c(C(=O)O)cc(-c3cccnc3)nc2c1C	/	/	/	/	11%	/
CCc1nc2ccc(C(=O)NCCOc3ccc(OC)cc3)cn2c1N(C)Cc1ccc(OC)cc1	/	?	/	/	20%	21µM*
COc1cccc2sc(N3CCN(C(=O)C4COc5ccccc5O4)CC3)nc12 (centres undefined)	/	?	/	?	-6%	?
O=C(Cn1c(=O)oc2cc(S(=O)(=O)NCc3ccccc3)ccc21)NCc1ccc(Cl)cc1	/	13µM*	/	/	?	?
CCCc1cc(NCc2cccnc2)n2nc(C)c(-c3ccccc3)c2n1	/	/	/	/	6%	/
CC(=O)c1c(C)[nH]c(C(=O)OCC(=O)Nc2sc3c(c2C#N)CCC(C)C3)c1C (centres undefined)	-6%	?	-18%	-4%	?	23µM*
O=C(OCc1c(-c2ccccc2)ncc2ccccc12)c1cccc(Br)c1	/	-15%	/	9.2µM*	-4%	?
CNC(C)c1c(F)cccc1F (centres undefined)	/	/	/	/	5%[12.5 µM]	/
O=C(Cc1ccc(F)cc1)Nc1ccccc1C(F)(F)F	/	/	/	/	-55%	/
O=C(O)c1ccccc1C(=O)OCc1c(-c2ccccc2)ncc2ccccc12	/	?	/	-5%	?	-13%
CCc1c(C)c2ccc(OCC(=O)c3ccccc3)cc2oc1=O	/	/	/	/	14%	/
COc1ccc(-c2noc(-c3ccc(N4CCCC4)c([N+](=O)[O-])c3)n2)cc1OC	/	?	/	/	-14%	-16%
COc1ccc(C(CC(=O)c2ccco2)SCCO)cc1OC (centres undefined)	/	/	/	/	0%	/
CCOc1cc(/C=N/n2c(COc3ccccc3)n[nH]c2=S)ccc1O	?	-18%	5µM*	7%	0%	?
Cc1ccc2nc(Nc3nc(CSc4nnc(C)s4)cc(=O)[nH]3)nc(C)c2c1	-4%	?	17%	1%	-9%	15µM*
CCCNC(=O)c1ccc2[nH]c(C)c(C)c2c1	/	/	/	/	12%	/
Cc1noc(C)c1S(=O)(=O)N(C)C[C@H]1Oc2c(NC(=O)Nc3ccc(C(F)(F)F)cc3)cccc2C(=O)N([C@H](C)CO)C[C@@H]1C	/	-106%	/	?	-2%	23µM*
